# In the supplement of paper PMC10338343:
# ± gives the standard deviation. Whole data set: some 6,600 sequences, median “pre-steady-state target cleavage rate” near 0.07, cut for the highest 2% near 0.72. This excerpt belongs to a sample that is enriched for the highest values.
# Tested on: MIWI (PIWIL1) piRISC loaded with Kctd7 piRNA (30 nt)
# Assay: pre-steady-state target cleavage rate (min^-1); MIWI and MILI are mouse PIWI proteins and EfPiwi is from a freshwater sponge; tags in brackets are library labels; higher = faster piRNA-guided slicing of the target
# Conditions: guide: Kctd7 piRNA 5'p-UGUUAAUCUCUCAGAGAAGGUGACAGUGAU; auxiliary factor: 500 nM mouse GTSF1
# How it was run: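 Cleave-'n-Seq: a transcribed, DNA-blocked target RNA library (0.1 nM) was mixed with 1 nM active affinity-purified piRISC carrying one synthetic guide, with or without 500 nM GTSF1 partner protein, in HEPES–potassium acetate buffer at 33 °C for 0–8 or 0–960 min. Uncleaved targets were sequenced and normalised to depth and to weakly complementary targets. Three trials were pooled, and k3 was capped at 0.0001 min^-1. The pre-steady-state cleavage rate came from a burst-and-steady-state fit.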
row,Sequence,pre-steady-state target cleavage rate
1,UAGACUGUCACCUUCUCUCUGAGAUUAACA,0.0118 ± 0.0026
2,AUCACUGGUCACCUUCUCUGAGAGAUUAACA,0.742 ± 0.047
3,UAGACUGUCACCUUCUCUGAGGGAUUAACA,0.741 ± 0.051
4,UACAGUGUCACCAUCUCUGAGAGAUUAACA,0.592 ± 0.036
5,UAGACUGUCACCUCUCUGAGAGAUUAACA,0.321 ± 0.036
6,UAGUGACUCACCUUCUCUGAGUGAUUAACA,0.0244 ± 0.0052
7,UUGUCUGUCACCUUCUCUGAGAGAUUAACA,0.691 ± 0.031
8,UACACUGUCUGCUUCUCUGAGAGAUUAACA,0.708 ± 0.043
9,UAGACUGUCAGCUUCUCUGUGAGAUUAACA,0.198 ± 0.0095
10,UUCACUGUCACCUUCUCUGAAGAGAUUAACA,0.019 ± 0.0081
11,UAGACUGUCACCAUUCUCUGAGAGAUUAACA,0.792 ± 0.055
12,AACUCUGUCACCUUCUCUGAGAGAUUAACA,0.715 ± 0.034
13,AUGACUGUCACCUUCUCUGAGAGAUUAACA,0.771 ± 0.037
14,UAGUGUGUCACCUUGUCUGAGAGAUUUUGA,0.00982 ± 0.0057
15,UACACUGUCACGUUCUCUGAGAGAUUAACA,0.743 ± 0.037
16,UACAGUGUCACCUUCUGUGAGAGAUUAACA,0.662 ± 0.028
17,UUCACUGUCACCUUGUCUGAGAGUUUAACA,0.422 ± 0.077
18,AUCACUGUCACCUCUCUCUGAGAGAUUAACA,0.515 ± 0.031
19,UAGACUGUGCACCUUCUCUGAGAGAUUAACA,0.651 ± 0.048
20,AUCACUUUCACCUUCUCUGAGAGAUUAACA,0.622 ± 0.027
21,UAGUCUGUCACCUUCUGUCAGAGAUUAACA,0.01 ± 0.0034
22,UAGUGAGUCACGUUCUCAGAGAGAUUAACA,0.171 ± 0.017
23,UACACGUGUCACCUUCUCUGAGAGAUUAACA,0.563 ± 0.026
24,UUCGCUGUCACCUUCUCUGAGAGAUUAACA,0.626 ± 0.04

row,Sequence,pre-steady-state target cleavage rate
1,UUCACUGUCACCUCUCUGAGAGAUUAACA,0.501 ± 0.037
2,AUCACUGUCACCUUUCUCUGAGAGAUUAACA,0.599 ± 0.034
3,UUGAGUGUCACCUUCUCUGAGAGAUUAACA,0.763 ± 0.034
4,UAGUGAGUGACCUUCUCAGAGAGAUUAACA,0.226 ± 0.026
5,UACACUGUGACCUUGUCUGAGAGAUUAACA,0.0711 ± 0.013
6,UAGUGUGUCUCCUUCUCUGACAGAUUAACA,0.386 ± 0.03
7,AUCACUGUCACCUUCUCUGAGAAUUAACA,0.366 ± 0.11
8,UAGUCGGUCACCUUCUCUGAGAGAUUAACA,0.73 ± 0.037
9,ACACUGUCACCUUCUCUGAGAGAUUAACA,0.772 ± 0.044
10,UAGUGACAGACCUUCCUCUGAGAGAUUAACA,0.0189 ± 0.004
11,UACACUGUCGCCUUCUCUGAGAGAUUAACA,0.708 ± 0.042
12,UAGUGACUCACGAUCUCUGAGAGAUUAACA,0.00958 ± 0.0018
13,UUGACUGUCACCUUCUCUGAGAGAUUAACA,0.777 ± 0.042
14,AUGAGUGUCACCUUCUCUGAGAGAUUAACA,0.706 ± 0.032
15,UAGACUGUCACCUUGUCUGAGAGAUUUACA,0.659 ± 0.12
16,UAGUGACAGUGCUUCGCUGAGAGAUUAACA,0.00389 ± 0.0031
17,UUCACUGUACCUUCUCUGAGAGAUUAACA,0.712 ± 0.036
18,UAGUGAGUCACCUUCUCUGAGAGAUUAUGA,0.088 ± 0.019
19,AUCACUGUCACCUUCACUGAGAGAUUUUGA,0.339 ± 0.082
20,UAGUGACUCACCAUCUCUGAGAGUUUAACA,0.173 ± 0.035
21,UAGUGUGUCACCUUCUCUGAAGAGAUUAACA,0.00762 ± 0.0051
22,UAGUGACUCACCUUCUCAGAGAGAUAAACA,0.027 ± 0.0057
23,UUCUACUGUCACCUUCUCUGAGAGAUUAACA,0.677 ± 0.038
24,UACACUGUCACCUUCUGAGAGAGAUUUUGA,0.0616 ± 0.019

row,Sequence,pre-steady-state target cleavage rate
1,UAGACUGUCAGCUUCUCUGAGAGAUUAUCA,0.171 ± 0.024
2,AUCACUGUCACCUUCUCUGACAGAUUAUCA,0.0262 ± 0.0092
3,AUCUCUGUCACCUUCUCUCAGAGAUUAACA,0.105 ± 0.0088
4,UAGUGACAGACCUUCACUGAGAGUUUAACA,0.0305 ± 0.011
5,UUCUGUGUCACCUUCUCUGAGAGAUUAACA,0.224 ± 0.022
6,UAGUGACACACCAUCUCUGAGAGAUUAACA,0.274 ± 0.027
7,UAGUCUGUCACCUCUCUGAGAGAUUAACA,0.447 ± 0.048
8,UUCACUGUCACCUGCUCUGAGAGAUUAACA,0.645 ± 0.031
9,UACACUGUCACCUUGUCUGAGAGUUUAACA,0.442 ± 0.11
10,AUACACUGUCACCUUCUCUGAGAGAUUAACA,0.752 ± 0.05
11,UACACUGUCUCCUUCUCUGAGAGAUUAACA,0.599 ± 0.034
12,AUCUCUGUCACCUUCUCUGAGAGAUUUUGA,0.191 ± 0.042
13,UAGACAGUCACCUUCUCUGAGAGAUUAUCA,0.252 ± 0.029
14,AUCACUGACACCAUCUCUGAGAGAUUAACA,0.603 ± 0.037
15,AUCACUGUCACCUUCUCUGAGAGUAAAACA,0.125 ± 0.024
16,UACACUCACACCUUCUCUGAGAGAUAUUGA,0.0241 ± 0.012
17,UAGUGUGUCACCAUCUCUGAGAGAUUAACA,0.609 ± 0.037
18,UAGACUGUCACCUUUUCUGAGAGAUUAACA,0.732 ± 0.034
19,UAGACUGUCACAUUCUCUGAGAGAUUAACA,0.77 ± 0.051
20,UAGACUGUCACCUUCUCUGUGACAUUAACA,0.0186 ± 0.0033
21,UUGACUGUCACGUUCUCUGAGAGAUUAACA,0.711 ± 0.037
22,AUCACUGUCACCUUCAUCUGAGAGAUUAACA,0.275 ± 0.053
23,AUCACUGUCACGUUCUCUGAGAGAUUAACA,0.821 ± 0.043
24,AUCUCUGUCACCUUCUCAGAGAGAUUAACA,0.245 ± 0.024
